Results from PubChem BioAssay AID2314 (National Center for Advancing Translational Sciences (NCATS), 2010).
About 37,000 (12%) of roughly 300,000 compounds were called active. Only a selection was taken, and actives are over-represented in it overall. Unmarked numbers belong to inactive results. No stated cut-off is given here; in the data, active means max response mostly above about 13% (no sharp cut-off); inactive means mostly below about 14%.

Assay: Cycloheximide Counterscreen for Small Molecule Inhibitors of Shiga Toxin; further: read at 38.3 µM for the half of the compounds with a filed dose; 0% is about no effect
Settings: cell reporter, cycloheximide protein synthesis inhibition counterscreen; stronger effect = higher value

Row | Compound | max response
1 | CC1CCCCC1NC(=O)c1cn(C)c2ccc(S(=O)(=O)N3CCOCC3)cc2c1=O (stereo not given) | 1.03%
2 | c1ccc(CCc2nc(-c3ccncc3)no2)cc1 | 30.3% (active)
3 | O=C(c1ccc(S(=O)(=O)N2CCOCC2)cc1)N1CCN(c2ccccc2)CC1 | -2.23%
4 | Cc1nn2c(c1-c1ccccc1)N=C(c1ccco1)CC2c1ccccc1 (stereo not given) | 20.9% (active)
5 | CC(=O)[O][Sn]([c]1ccccc1)([c]1ccccc1)[c]1ccccc1 | -16.7%
6 | O=C(CN1CCOCC1)Nc1ccc(NC(=O)CN2CCOCC2)c(Cl)c1 | -4.13%
7 | O=C(CSc1nnc(-c2c[nH]c3ccccc23)o1)c1ccccc1 | 8.16%
8 | COc1ccc(C2NC(=O)N(C)C(C)=C2[N+](=O)[O-])cc1 (stereo not given) | -2.28%
9 | COc1cccc(-n2cc(C(=O)O)c3ccccc3c2=O)c1 | -2.23%
10 | C(=N\Nc1ccc2ccccc2n1)/c1ccc2c(c1)OCO2 | -3.9%
11 | Cc1ccc(Nc2nnc(SCc3ccccc3)s2)cc1 | 24.5% (active)
12 | CC(C)=C(NC(=O)c1ccccc1)C(=O)N/N=C(\C)c1ccccc1O | 1.01%
13 | COc1ccccc1C(=O)N/C(=C/c1ccco1)C(=O)Nc1ccc(C(=O)O)cc1 | -3.58%
14 | Cc1ccc2nc(C)cc(N/N=C/c3ccc(F)cc3)c2c1 | -2.09%
15 | Cc1nn(CC(=O)NCC2CCCO2)c(=O)c2cc3ccccc3n12 (stereo not given) | 3.06%
16 | COC(=O)[C@@H](NC(=O)Nc1cc(Cl)ccc1C)C(C)C | -5.71%
17 | C1=C(CCNc2ncnc3c2cnn3-c2ccccc2)CCCC1 | 34.6% (active)
18 | CCN(Cc1ccccc1)C(=O)CCS(=O)(=O)c1ccc2c(c1)oc(=O)n2C | 0.913%
19 | Cc1ccc(N(C(=O)CNC(=O)c2ccco2)C(C(=O)NC2CCCC2)c2ccncc2)cc1 (stereo not given) | -1.23%
20 | Cc1noc(C)c1C(=O)NCCc1ccc(S(N)(=O)=O)cc1 | -1.04%

Row | Compound | max response
21 | Cc1cc(C(=O)CSc2nc(N)cc(=O)[nH]2)c(C)n1Cc1ccco1 | -1.02%
22 | O=C(Nc1sc2c(c1-c1nc3ccccc3[nH]1)CCCC2)C1CC1 | 16.7%
23 | O=C(CCc1ccccc1)NCc1cccnc1 | 1.47%
24 | COC(=O)CSc1nnc(-c2cccnc2)o1 | 12.2%
25 | Cc1ccc(OCC(=O)Nc2ccc(C(=O)O)cc2NC(=O)COc2ccc(C)c(C)c2)cc1C | 7.55%
26 | COc1cc2ccccc2cc1C(=O)Nc1ccc(S(=O)(=O)Nc2cc(C)on2)cc1 | -2.65%
27 | Cc1ccc(N2CCN(c3ccc([N+](=O)[O-])cn3)CC2)c(C)c1 | -4.64%
28 | Cc1c(C(=O)N2CC(C)OC(C)C2)sc2nc(-c3ccccc3)cn12 (stereo not given) | 26.8% (active)
29 | CN1CCN(S(=O)(=O)c2cccc(C(=O)O)c2)CC1 | -8.28%
30 | N/C(=N\OC(=O)CCC1CCCCC1)c1ccccn1 | 38.6% (active)
31 | O=C(Nc1ccccc1)/C(=C\c1ccco1)NC(=O)c1ccco1 | 25.7%
32 | O=C(Nc1cccc(-c2cscn2)c1)C1CCN(Cc2ccsc2)CC1 | -0.646%
33 | Cc1c(Cl)c([N+](=O)[O-])nn1CC(=O)NCCCN1CCOCC1 | -1.84%
34 | COc1cc(N/C=C2\CC(=O)NC(C)=C2C#N)cc(OC)c1OC | -2.39%
35 | COCC(=O)N1CCc2ccc(NC(=O)c3ccccc3Cl)cc2C1 | -1.85%
36 | O=C(Cn1c(=O)sc2ccccc21)Nc1ccc2c(c1)OCCO2 | -0.826%
37 | COc1ccc(/C(C)=N/N2CCOCC2)c(O)c1 | 26.7% (active)
38 | Cc1ccc(Cl)cc1NC(=O)CN1CCN(S(=O)(=O)N2CCOCC2)CC1 | -6.26%
39 | O=C(CCc1c[nH]c2ccccc12)NCCOc1ccccc1 | 25.1%
40 | O=C(CNC(=O)C(c1ccccc1)c1ccccc1)N/N=C\c1ccc2c(c1)OCO2 | 35.9% (active)

Row | Compound | max response
41 | Cc1ccc(N(C)C(=O)Oc2cccc3ccc(C)nc23)cc1 | -4.01%
42 | Oc1ccc(-c2csc(Nc3cccnc3)n2)cc1 | 33.7% (active)
43 | CCOC(=O)CSc1nnc(NC(=O)c2cccc(S(=O)(=O)N3CCCC3)c2)s1 | -1.74%
44 | Cc1oc2cc([N+](=O)[O-])c(O)c([N+](=O)[O-])c2c1C(=O)c1ccc(Br)cc1 | -7.47%
45 | CCCCCC1CC(COc2ccccc2)OC1=O (stereo not given) | -2.67%
46 | CC(C)NS(=O)(=O)c1ccc(NC(=O)c2cccnc2)cc1 | -3.02%
47 | O=C(Cn1cc(/C=N/NC(=O)c2cccc(C(F)(F)F)c2)c2ccccc21)Nc1ccc(F)cc1 | 2.04%
48 | Cc1[nH]c2c(C(=O)N3CCCC(CCC(=O)NCc4ccccc4F)C3)cccc2c1C (stereo not given) | 18.9% (active)
49 | COC(=O)C1[C@H]2SC(C)(C)C(C(=O)OC)N2C(=O)N1Cc1nc2ccccc2s1 (stereo not given in full) | 0.765%
50 | O=C(COC(=O)C1CC2C=CC1C2)Nc1ccccc1 (stereo not given) | 27.3% (active)
51 | COc1cccc(CNS(=O)(=O)c2csc(C(N)=O)c2)c1 | -4.05%
52 | N#Cc1ccc(C(=O)Nc2cccc3cccnc23)c(F)c1 | -0.854%
53 | CC(=N\NC(=O)c1cc(Br)ccc1O)/C(=N/O)C(=O)Nc1ccccc1 | 23.2% (active)
54 | O=C(Nc1ccc(Br)cc1)c1cc(S(=O)(=O)Nc2ccccn2)ccc1Cl | 0.597%
55 | O=C1C(=O)N(CC2COc3ccccc3O2)c2ccccc21 (stereo not given) | -1.34%
56 | COC(=O)c1cc(S(=O)(=O)N2CCN(c3cc(C)ccc3C)CC2)c[nH]1 | 1.68%
57 | O=C(CN1C(=O)c2ccccc2C1=O)NCc1ccc(C(=O)O)cc1 | -4.14%
58 | O=C(CN(C(=O)c1csnn1)c1cccc(Cl)c1)NC1CCCC1 | 4.33%
59 | Cc1ccc(C(=O)N2CCCC2)c(F)c1F | -2.63%
60 | O=C(c1ccc(F)cc1)N1CCCC(C(=O)N2CCCCC2)C1 (stereo not given) | -3.54%
